This is part of a sample that, as a whole, favours compounds with a hit. Of some 83,000 tested, about 20% had one in any assay.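 Assay: single dose, 48 h. Readout: percent growth (0 = no net growth; negative = cell death). Active: <10.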 Values without a mark were called inactive. The source made the active and inactive calls.

The test system of this assay is RPMI-8226 leukemia. The experiment in a line: NCI-60 one-dose screen, 48 h (100 = growth as untreated, 0 = no growth, -100 = all killed). The settings on record: 10 µM unless noted.
Turning to `Cn1nc(C(F)(F)F)cc1-c1cc(Cl)c(OCc2ccc(Cl)cc2)c(-c2ccc(Cl)c(C(F)(F)F)c2)c1O`, the growth was -21.8% (active).
With `CC(=O)O[C@H]1[C@H](CC#CC#CC[C@@H]2C[C@]3(C)[C@H]4CC=C5[C@H]6[C@@H](C)[C@H](C)CC[C@]6(C(=O)NCCN(CCN)CCN)CC[C@@]5(C)[C@]4(C)CC[C@H]3C(C)(C)[C@H]2OC(C)=O)C[C@]2(C)[C@H]3CC=C4[C@H]5[C@@H](C)[C@H](C)CC[C@]5(C(=O)NCCN(CCN)CCN)CC[C@@]4(C)[C@]3(C)CC[C@H]2C1(C)C` the figure was 26.6%.
For `CC(=O)c1ccc(Nc2nc(Cl)nc(Oc3c(Cl)cccc3Cl)n2)cc1`, the growth was 70%.
`Oc1[nH]c2ccccc2c1/C=c1/ccc2c(c1)N=C(c1ccc(C(F)(F)F)cc1)N=2`: the growth was 35.6%.
Next, `Brc1cccc(-n2ncc3c(Nc4ccc(-c5nnc(-c6ccccc6)o5)cc4)ncnc32)c1`: 117%.
With `CCNC(=S)N(Cc1ccccc1)Cc1ccccc1` the figure was 110%; with `COc1cccc(CC(C)=C(c2ccc(OCCCN(C)C)cc2)c2ccc(OCCCN(C)C)cc2)c1`, -53.9% (active); with `N[C@@H](CO)C(=O)O`, 96.9%.
For `O=C(c1ccc(C(F)(F)F)c(Cl)c1)N(Cc1ccc(Cl)cc1)c1ccc(-c2cc(C(F)(F)F)[nH]n2)c(O)c1`, the growth is 1.58% (active).
Turning to `c1ccc(C(Nc2ccccn2)(c2ccccc2)c2ccccc2)cc1`, the growth was 34.7%.
Next, `CC[C@H](Nc1nc(N)nc(N)c1Cl)c1nc2cccc(NCc3ccc(C(=O)NO)cc3)c2c(=O)n1-c1ccccc1`: 3.83% (active); `N#Cc1nc(-c2ccc(Cl)cc2)cc(-c2ccc(Nc3nc(N4CCCCC4)nc(N4CCCCC4)n3)cc2)c1N`: 111%; `C#CC[C@@H]1C[C@]2(C)[C@H]3CC=C4[C@H]5[C@@H](C)[C@H](C)CC[C@]5(C(=O)NCCCCN)CC[C@@]4(C)[C@]3(C)CC[C@H]2C(C)(C)[C@H]1OC(C)=O`: 5.75% (active).
Take `Cn1nc(C(F)(F)F)cc1-c1c[nH]c(OCc2ccc(Cl)cc2)c(-c2ccc(Cl)c(C(F)(F)F)c2)c1=O`: the growth is -26.6% (active).
With `COc1ccc(NC(=O)c2ccc(C(F)(F)F)nc2Nc2ccc(Cl)cc2C)cc1Cl` the figure was -17.9% (active); with `O=C(Cn1nncc1CN1C(=O)CSC1=O)Nc1ccc(F)cc1`, 104%; with `COc1ccc(NC(=O)/C=C/c2ccc(Cl)c(Cl)c2)cn1`, 49.7%.
For `CCCCNCC(O)c1cc(-c2ccc(C(F)(F)F)cc2)nc(-c2ccc(C(F)(F)F)cc2)c1` (stereo not drawn), the growth is -49.9% (active).
Next, `CCCc1cc2c(cc1CN(Cc1cc3c(cc1CCC)OCO3)C(=N)OCC)OCO2`: 55.2%; `CCCNC(=S)N/N=C(\C)c1ccccn1`: 20%.
Regarding `C#CC[C@@H]1C[C@]2(C)[C@H]3CC[C@@H]4[C@H]5C(C(=C)C)CC[C@]5(C(=O)NCCCN5CCN(CCCN)CC5)CC[C@@]4(C)[C@]3(C)CC[C@H]2C(C)(C)[C@H]1OC(C)=O` (stereo partly drawn), the growth was -48.5% (active).
With `COc1cc2nccc(Oc3ccc(NC(=O)C4(C(=O)Nc5c(F)cc(F)cc5F)CC4)cc3)c2cc1Oc1ccc(N)cn1` the figure was 50.1%; with `COc1ccc2[nH]c(C(=O)OCc3ccc4cccc(O)c4n3)cc2c1`, -45.9% (active).
Next, `CCOCC(O)(c1ccc(Cl)cc1)c1ccc(Cl)cc1`: 107%; `Cc1cc(C)cc(NC(=O)Cn2nncc2CN2C(=O)CSC2=O)c1`: 110%; `Cc1ccc(NC(=O)Cn2nncc2CN2C(=O)CSC2=O)cc1C`: 106%.
As for `COC(=O)/C=C/c1cc(OC(C)=O)c2c(c1)[C@@H](C(=O)OC)[C@H](c1ccc(OC(C)=O)c(OC(C)=O)c1)O2`, the growth is 3.3% (active).
Regarding `N=c1n(Cc2ccccc2)c(N)cc(=O)n1Cc1ccccc1`, the growth was 42.6%.
Next, `CC(C)[C@H](CN)NC[C@H](C)NS(=O)(=O)c1ccc(C(C)(C)C)cc1`: 90.4%.
Next, `COc1ccc(/C(=C\c2ccc3c(c2)OCO3)C(=O)Nc2nc3ccccc3s2)cc1`: 94.5%.
Take `Cc1ccc(-c2cnc3sc4ccc(Cl)cc4n23)cc1`: the growth was 98.6%.
With `COc1cc(C2Nc3ccccc3S2)cc(CN2CCOCC2)c1O` (stereo not drawn) the figure was 81.1%.
Next, `CC1=C(O)C(=O)C(c2c(C)cc(C)c(Br)c2C)=C(O)C1=O`: 36.7%.

For the origin of these results see PubChem BioAssay (NCI).
